Assay outcomes deposited in PubChem by several laboratories.
Compounds with a hit are over-represented: about 4% of the library has one in this group of screens.
VHR inh abs = VHR1 phosphatase inhibitors, primary screen, biochemical, absorbance, uHTS; Dual specificity protein phosphatase 3 (Homo sapiens), P51452; recombinant VHR phosphatase, pNPP absorbance; inhibition, % at 13.3 µM; actives 0.52% (n = 290,000); AID 1654, 2009; in the data active = inhibition above about 50%
Target sequence (P51452 whole entry, looked up): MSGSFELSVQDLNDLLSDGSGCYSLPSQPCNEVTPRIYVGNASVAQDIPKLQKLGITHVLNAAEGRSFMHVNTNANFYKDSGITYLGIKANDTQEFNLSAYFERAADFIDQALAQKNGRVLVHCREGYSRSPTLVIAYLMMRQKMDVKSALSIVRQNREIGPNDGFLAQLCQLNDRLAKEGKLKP
Bead autofluor = flagged as autofluorescent in microsphere protease counterscreen | compound autofluorescence counterscreen, microsphere flow cytometry; stronger effect = higher value | actives 3.1% (n = 360,000) | fluorescence intensity (concentration not given with the values); in the data active = fluorescence intensity above about 16000; inconclusive = no clear call, values can overlap the other calls
MazEF act = activators of E. coli MazEF toxin-antitoxin RNase, primary screen, biochemical, fluorescence, uHTS; activation, % at 20 µM; FAM/BHQ RNA-DNA oligo cleavage fluorescence, 5 h; actives 0.32% (n = 350,000); AID 504720, 2011; Endoribonuclease toxin MazF (Escherichia coli (strain K12)), P0AE70; in the data active = activation above about 50%
Target sequence (P0AE70 whole entry, looked up): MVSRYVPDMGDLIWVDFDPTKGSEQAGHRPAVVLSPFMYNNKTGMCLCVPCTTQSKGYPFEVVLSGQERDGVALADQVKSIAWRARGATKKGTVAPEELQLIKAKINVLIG
BoNT A protease = BoNT/A light chain protease inhibitors, primary screen, biochemical, flow cytometry, MLPCN library. AID 588499, 2011. Botulinum neurotoxin type A light chain protease (Clostridium botulinum A str. ATCC 3502). actives 0.17% (n = 360,000). multiplex microsphere protease substrate cleavage. inhibition, % at 10 µM
Anthrax LF inh2 = Bacillus anthracis LF protease inhibitors, primary screen, biochemical, multiplex microsphere, MLPCN library. actives 0.12% (n = 360,000). Lethal factor (Bacillus anthracis), P15917. inhibition, % at 10 µM. multiplex microsphere protease cleavage assay
BoNT F protease = BoNT/F light chain protease inhibitors, primary screen, biochemical, flow cytometry, MLPCN library; Botulinum neurotoxin type F light chain protease (Clostridium botulinum); Multiplex microsphere protease cleavage assay; AID 588497, 2011; actives 0.22% (n = 360,000); inhibition, % at 10 µM; in the data active = inhibition above about 35%, passing the limit was not always enough; inconclusive = no clear call, values can overlap the other calls
A number is an active result; i = inactive; ? = inconclusive; nt = no result given. Cut-off read from the data, not from the text of the source, unless noted: active = inhibition above about 30%; inconclusive = no clear call, values can overlap the other calls; inactive = below that.

SMILES	VHR inh abs	Bead autofluor	MazEF act	BoNT A protease	Anthrax LF inh2	BoNT F protease
Cc1ccc(OCCCNC2CCCC2)cc1	i	i	i	i	i	i
CCOC(=O)N1CCN(C(=O)c2cccn3c(=O)c4cc(Br)ccc4nc23)CC1	i	i	i	i	i	i
CC(=O)c1c2c3c(c(Br)ccc3n(C)c1=O)C(=O)c1ccccc1-2	i	i	i	i	i	i
Cc1cc(S(=O)(=O)Nc2ccc3ccccc3c2)c(C)s1	i	19290	i	i	i	i
CCCCNC(=O)Nc1ccccc1CC	i	i	i	i	i	?
COc1ccc(S(=O)(=O)N(C)CC(=O)N2CCCC2)cc1OC	53	i	i	i	i	?
O=C(Nc1ccc(S(=O)(=O)Nc2nccc(C3Cc4ccccc4C(=O)O3)n2)cc1)c1ccccc1 (centres undefined)	i	23166	i	i	i	i
COc1cccc(CNc2cccc3cccnc23)c1O	i	16704	i	i	i	i
COc1ccccc1N1CCN(C(=O)c2cc(-c3ccc(C)cc3)on2)CC1	i	i	i	i	i	i
CCC1CCCCN1CC(=O)c1c(C)[nH]c2cc(C)ccc12 (centres undefined)	52	i	i	i	i	i
CCN(CC)S(=O)(=O)c1ccc(OC)c(NC(=O)/C=C/c2ccco2)c1	i	i	i	i	i	35
O=S(=O)(NCCC(c1ccc(F)cc1)c1ccco1)c1ccccc1 (centres undefined)	i	i	i	i	i	i
Cc1ccccc1CN1CCN(Cc2ccccc2C(F)(F)F)CC1	i	20858	i	?	i	i
CCN(CC)c1ccc2cc(-c3nc(-c4cc5ccccc5oc4=O)cs3)c(=O)oc2c1	nt	i	i	87.2	46.6	i
COc1ccc(NC(=O)Nc2cccc([N+](=O)[O-])c2)cc1Cl	i	i	105.7	i	i	i
CC(=O)C(Sc1ccc2nnc(-c3ccncc3)n2n1)C(C)=O	i	i	i	i	i	i
O=C(c1cccs1)N1CCN(C(=O)c2ccco2)c2ccccc2C1	i	i	i	i	i	i
CCOC(=O)c1nnn(-c2nonc2N)c1CN1CCCCCC1	i	16135	i	i	i	i
CCCCOCCCNC(=O)CC(C)c1ccccc1 (centres undefined)	i	i	i	i	i	i
Cc1cc(N)nc(C)c1C#N	i	i	i	i	i	i
COC1OC(CO)C(N(C)C(C)=O)C1O (centres undefined)	nt	i	i	i	i	i
CCCC(=O)CN1C(=O)C2(OCCO2)c2ccccc21	i	22726	i	i	i	i
CC1(C)NC(=O)N(CCCCOc2ccc(Cl)cc2)C1=O	i	23237	i	i	i	i
CCN(CC)c1nc(Nc2ccccc2)nc(Oc2ccc(C(=O)OC)cc2)n1	i	i	i	i	i	i
CC(O/N=C/c1ccc(OC(F)F)cc1)C(=O)Nc1cccc(S(=O)(=O)N2CCOCC2)c1 (centres undefined)	i	i	i	i	i	i
SMILES	VHR inh abs	Bead autofluor	MazEF act	BoNT A protease	Anthrax LF inh2	BoNT F protease
CCOC(=O)N1CCN(C(=O)c2cccn3c(=O)c4sccc4nc23)CC1	i	22718	i	?	i	i
CCOc1cccc(C2C(C(=O)c3ccco3)=C(O)C(=O)N2c2nnc(C)s2)c1 (centres undefined)	nt	i	i	i	i	i
COC(=O)C(Cc1ccc(OC(=O)c2ccccc2Cl)cc1)N1Cc2ccccc2C1=O (centres undefined)	i	i	i	i	i	i
O=C(NCCc1c[nH]c2ccccc12)c1ccc(-n2cnnn2)cc1	i	i	i	i	i	i
COc1ccc(-c2nnnn2C(C)C)cc1S(=O)(=O)Nc1ccccc1	i	i	i	i	i	i
CS(=O)(=O)N(CC(=O)NC1CCCC1)Cc1ccc(Cl)cc1	i	17349	i	i	i	i
N#CCCCn1c(-c2ccccc2)noc1=O	i	23665	i	?	i	i
CCc1c(C(=O)NCc2ccc3c(c2)OCO3)[nH]c(C)c1C(C)=O	i	17026	i	i	i	i
CCCCC(=O)Nc1ccc(N2CCN(C(=O)CC)CC2)cc1	i	i	i	i	i	i
NS(=O)(=O)c1ccc(CCNc2nc(CN3CCCCC3)nc3sc4c(c23)CCC4)cc1	i	21682	i	i	i	i
N/C(=N\OC(=O)Cc1ccc(-c2ccccc2)cc1)c1cccc([N+](=O)[O-])c1	i	16257	i	i	i	i
CCOC(=O)CC(/C(C)=N\O)c1ccccc1 (centres undefined)	i	21192	i	i	i	i
CCN(CC)CCN(C(=O)c1ccc2c(c1)CCCC2)c1nc2cc(OC)c(OC)cc2s1	i	i	i	i	i	i
COc1ccc(C2CC(c3cccc([N+](=O)[O-])c3)=NN2/C(C)=C/C(C)=O)cc1 (centres undefined)	nt	54573	i	i	i	77
Cc1cccc(CCNC(=O)CN(C)S(=O)(=O)c2ccc3c(c2)c(=O)n(C)c(=O)n3C)c1	i	i	i	i	i	i
CCN1C(=O)[C@H]2[C@H]3CN=C(SCC4CC4)N3[C@@](Cc3ccccc3)(C(=O)OC)[C@H]2C1=O	nt	i	i	i	i	i
CC(C)(C)NC(=O)CSCc1ccc(Br)cc1	52.9	i	i	i	i	i
C=CCSc1nc2sc3c(c2c(=O)n1-c1ccc(C)cc1)CCN(C)C3	i	i	i	36	i	i
O=C(CCCn1c(=S)[nH]c2cc3c(cc2c1=O)OCO3)NCc1ccco1	i	?	i	i	i	i
COc1ccccc1-c1c(C)oc2c(CN3CCN(C)CC3)c(O)ccc2c1=O	i	21100	i	?	i	i
O=C(c1cc(-c2ccccc2)nc2ccccc12)N1CCC2(CC1)OCCO2	i	23724	i	i	i	i
Cc1ccoc1C(=O)N1CCCC(CO)(Cc2ccc(F)cc2)C1 (centres undefined)	i	i	i	i	i	i
c1ccc(-n2ncc3c(N4CCN(c5ccccn5)CC4)nc(N4CCCCCC4)nc32)cc1	i	19448	i	i	i	i
Cc1ccccc1S(=O)(=O)Cc1ccc(C(=O)NCc2ccccc2)o1	56.8	i	i	i	i	i
O=C(/C=N/O)Nc1ccccc1C(=O)O	i	22836	i	i	i	i
COc1ccc2oc(C(=O)OC(C)C(=O)N(C)c3ccccc3)c(C)c2c1 (centres undefined)	nt	i	i	i	?	?
CNC(=O)c1ccc(Nc2nnc(-c3ccc(C)c(S(=O)(=O)NCC4CCCO4)c3)c3ccccc23)cc1 (centres undefined)	i	i	i	i	i	i
O=C(NCCN1CCCCC1)Nc1cccc(F)c1	57	i	i	i	i	i
CCN1CCN(CC(O)COC(C)C)CC1 (centres undefined)	i	20191	i	i	i	i
